Reference: PubChem BioAssay (Tox21)
Inconclusive results are not listed. Values without a mark were called inactive. Active and inactive are the calls of the source. Calls come from the whole dose curve; as a rule, active = well fitted activation curve with a large enough effect in the repeat runs; inconclusive = weak or mixed curves; inactive = flat fitted curve, though single readings scatter.

Experiment: A CellTox Green Cytotoxicity Assay to monitor cytotoxicity in HepG2 cells - 16 hour (AID 1224876); note: nearly all actives have a fitted effect of over 45% in size
Settings: CellTox Green fluorescence; series mostly up to 76.8 µM
Text: National Center for Advancing Translational Sciences [NCATS]
NIH Chemical Genomics Center [NCGC]
U.S. Environmental Protection Agency [EPA]
National Institutes of Environmental Health Sciences [NIEHS]
National Toxicology Program [NTP]
Cell-based models are critical for drug discovery. Determining the natural cytotoxic effects resulting from test compounds is an essential research activity. A CellTox Green Cytotoxicity Assay to monitor cytotoxicity in real time of continues cell culture during 40 hours of the compound treatment was used to screen Tox21 10K library compounds in HepG2 cells. CellTox Green Cytotoxicity Assay is a nonlytic, homogeneous, biofluorescent method to measure cytotoxicity in cell culture after experimental manipulation. The assay system uses a proprietary asymmetric cyanine dye that is excluded from viable cells but preferentially stains the dead cell's DNA. […] Viable cells produce no appreciable increases in fluorescence. Therefore, the fluorescence signal produced by the binding interaction with dead cell DNA is proportional to cytotoxicity.
The mixture of HepG2 cell suspension and reagents were dispensed at 600cells/6 ul/well in 1536-well tissue culture treated black solid bottom plates using a Multidrop dispenser. After the assay plates were incubated at a 37 C/5% CO2 incubator for 5 hours, 23 nL of compounds dissolved in DMSO, positive and negative controls was transferred to the assay plate by a pintool work station. The plates were incubated at 37 C for 40 hours. The fluorescence intensity were measured at 0h, 8h, 16h, 24h, 32h and 40h time points using ViewLux plate reader during compound treatment.
% is set by controls: 0 for no effect and ±100 for the full control effect.

Row | Compound | outcome | cytotoxicity increase
1 | CN1C(C)(C)CC(O)CC1(C)C | inactive | 
2 | CO[C@@]1(NC(=O)C(C(=O)O)c2ccc(O)cc2)C(=O)N2C(C(=O)O)=C(CSc3nnnn3C)CO[C@@H]21 (stereo not given in full) | inactive | 
3 | CC(C)C[C@@H](N)C(=O)O |  | -14.3% [at 15.8 µM]
4 | C=C(C)C(=O)OCCOCCOCCOCCOC(=O)C(=C)C | inactive | 
5 | CCCCN1C=CN(C)C1 |  | -14.5% [at 15.8 µM]
6 | CC(C)(C)OC(=O)c1cccc(N)c1 | inactive | 
7 | CC(C)(C)C(=O)Oc1ccc(S(=O)(=O)Nc2ccccc2C(=O)NCC(=O)O)cc1 | inactive | 
8 | COc1ccnc(CS(=O)c2nc3cc(OC(F)F)ccc3[nH]2)c1OC (stereo not given) | inactive | 
9 | CCCCCC(C)N (stereo not given) | inactive | 
10 | Nc1ccn([C@@H]2O[C@H](CO)[C@@H](O)C2O)c(=O)n1 (stereo not given in full) | inactive | 
11 | CNCCO | inactive | 
12 | COc1c(N2CCNC(C)C2)c(F)cc2c(=O)c(C(=O)O)cn(C3CC3)c12 (stereo not given) | inactive | 
13 | C[C@@H]1C[C@H]2[C@@H]3C[C@H](F)C4=CC(=O)C(Cl)=C[C@]4(C)[C@@]3(F)[C@@H](O)C[C@]2(C)[C@@]1(O)C(=O)CO | inactive | 
14 | CCOC(=O)COC(=O)c1ccccc1C(=O)OCC | inactive | 
15 | C[C@@H]1CCC[C@H](C)N1 | inactive | 
16 | CC(COc1ccccc1)NN (stereo not given) | inactive | 
17 | C=CC(C)(CCC=C(C)C)OC(=O)CC (stereo not given) | inactive | 
18 | Cc1ccccc1N=C(N)N=C(N)N | inactive | 
19 | CNCC(O)c1ccc(O)c(O)c1 (stereo not given) | inactive | 
20 | C=CC(=O)OCCCl | inactive | 

Row | Compound | outcome | cytotoxicity increase
21 | C[C@H]1C[C@H]2[C@@H]3CCC4=CC(=O)C=C[C@]4(C)[C@H]3C(=O)C[C@]2(C)[C@@]1(O)C(=O)CO | inactive | 
22 | CCN[C@H]1C[C@H](C)S(=O)(=O)c2sc(S(N)(=O)=O)cc21 | inactive | 
23 | CC(=O)N[C@H]1[C@H]([C@H](O)[C@H](O)CO)OC(C(=O)O)=C[C@@H]1N=C(N)N | inactive | 
24 | OCCCCCO | inactive | 
25 | CCN(CC#N)c1cccc(C)c1 | inactive | 
26 | CCC1C(=O)OCC1Cc1cncn1C (stereo not given) | inactive | 
27 | CCCCCCCCN1CCCC1=O | inactive | 
28 | CCCO[Si](OCCC)(OCCC)OCCC | inactive | 
29 | CCOC(=O)OC(C)OC1=C(C(=O)Nc2ccccn2)N(C)S(=O)(=O)c2ccccc21 (stereo not given) | inactive | 
30 | CCN1C=CN(C)C1C (stereo not given) | inactive | 
31 | CCCC(=O)O[C@]1(C(=O)CC)CC[C@H]2[C@@H]3CCC4=CC(=O)CC[C@]4(C)[C@H]3[C@@H](O)C[C@@]21C | inactive | 
32 | CCOc1ccccc1OCC | inactive | 
33 | O=S(=O)(O)c1cccc2c(S(=O)(=O)O)cccc12 | inactive | 
34 | O=C(O)Cc1csc(-c2ccc(Cl)cc2)n1 | inactive | 
35 | CC(=O)c1ccccc1[N+](=O)[O-] | inactive | 
36 | CCCCCCCCCCCCSC | inactive | 
37 | CC(C)CCCO | inactive | 
38 | CO[C@@]1(NC(=O)CSC[C@@H](N)C(=O)O)C(=O)N2C(C(=O)O)=C(CSc3nnnn3C)CS[C@@H]21 | inactive | 
39 | COc1ccccc1OCC1CNC(=O)O1 (stereo not given) | inactive | 
40 | CN1CC(=O)N/C1=N/C(=O)Nc1cccc(Cl)c1 | inactive | 
